Values joined by “and” are separate entries in the source; they are usually repeats but may differ in a detail not shown here. Equal entries are not always repeated. Inconclusive results are not listed. Active and inactive are the calls of the source. Unless noted, the call rests on the fitted dose curve. Bounds are passed on as bounds.

The source of these data is PubChem BioAssay (NCATS).

Experiment [1] in a line: Cell Viability - SK-N-SH (AID 435).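 Further: potency means the concentration at half of the fitted maximal effect; compound exposure lasted 40 h at 37 °C.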 The note with it: SK-N-SH neuroblastoma cell viability qHTS. The essentials: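 SK-N-SH human neuroblastoma cells (1500/well) were exposed to compounds in complete medium for 40 h at 37 °C, and intracellular ATP was then measured by CellTiter-Glo luminescence. AC50 was taken from Hill fits, normalized to DMSO and 100 uM tamoxifen.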
A general note: qHTS replaces the single test concentration by a dilution series.

A short description of experiment [2]: Cell Viability - H-4-II-E (AID 543; active means well fitted curve in the direction sought with a large enough effect; an effect the other way counts as inactive or inconclusive; further: on the % scale 0 is the no-effect control and ±100 the full control effect; nearly all actives have a fitted effect of over 35% in size). The note with it: H-4-II-E rat hepatoma viability; series mostly up to 92.2 µM. The method in brief: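 Cells seeded at 1500 per well and rested 5 hr; compounds added; 40 hr incubation at 37 °C; CellTiter-Glo added, 20 min at room temperature; luminescence read. Hill-equation fits gave AC50.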
Experiment [3] addresses Estrogen receptor (Homo sapiens) (UniProt P03372). Briefly: qHTS assay for small molecule antagonists of estrogen receptor alpha signaling (AID 588513; active means well fitted curve in the direction sought with a large enough effect in the signal ratio, with a control signal flat, not every such curve was filed as active; the % refers to the signal ratio; further: on the % scale 0 is the no-effect control and ±100 the full control effect). The note with it: ER-alpha-UAS-bla HEK293, beta-lactamase ratio, antagonist mode; series mostly up to 76.9 µM. The method in brief: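 ER-alpha-UAS-bla GripTite HEK 293 cells in medium with 2% charcoal/dextran-treated FBS were preincubated 4 h at 37 C, dosed with compound (1:2 titration), stimulated with 0.5nM 17-beta-estradiol for 18 h, then read by CCF4 beta-lactamase fluorescence.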

Experiment [4] shares this target. Briefly: qHTS assay for small molecule agonists of estrogen receptor alpha signaling (AID 588514). Further: nearly all actives have a fitted effect of over 70% in size. Further: potency means the concentration at half of the fitted maximal effect.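 On activation: 0% = vehicle only and 100% = reference agonist.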 The note with it: ER-alpha-UAS-bla HEK293, beta-lactamase ratio, 18 h; series mostly up to 76.8 µM. The essentials: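 Efficacy is expressed against 20 nM 17-beta-estradiol (100%) and DMSO basal (0%); EC50 from Hill equation. Assay: beta-lactamase reporter in ER-alpha-UAS-bla HEK 293 cells, 18 h compound incubation, CCF4 detection.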

Experiment [5] concerns the target Glucocorticoid receptor (Homo sapiens) (UniProt P04150). In words: qHTS assay for small molecule agonists of glucocorticoid receptor signaling (AID 588532; active means well fitted curve in the direction sought with a large enough effect in the signal ratio, with a control signal flat; the % refers to the signal ratio;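 further: 100% = dexamethasone at 0.1 µM and 0% = DMSO only wells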). The note with it: HeLa MMTV-bla, beta-lactamase ratio, agonist, 18 h; stronger effect = higher value; percent of dexamethasone control, DMSO zero. The method in brief:
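MMTV-bla HeLa, beta-lactamase reporter; medium with 1% charcoal/dextran-stripped FBS; cpds up to 92 uM, 18 h, 37 C; CCF4 readout 460/530 nm; Hill fit → EC50, efficacy vs 0.1 uM dexamethasone = 100%.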

Experiment [6] shares this target. Briefly: qHTS assay for small molecule antagonists of glucocorticoid receptor signaling (AID 588533; active means well fitted inhibition curve with a large enough effect in the signal ratio, with a control signal flat, not every such curve was filed as active; the % refers to the signal ratio;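 further: cells stimulated with 2 nM dexamethasone as agonist; on the % scale 0 is the no-effect control and ±100 the full control effect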). The note with it: HeLa MMTV-bla, GRE beta-lactamase ratio, antagonist mode, 18 h; series mostly up to 76.8 µM. The method in brief:
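Antagonist-mode qHTS: compound titrations added to GRE-bla HeLa cells, then dexamethasone 2 nM final; 18 h, 37 C. CCF4 FRET fluorescence normalized to dexamethasone and DMSO; IC50 from Hill fit.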

Experiment [7] concerns the target Peroxisome proliferator-activated receptor gamma (Homo sapiens) (UniProt P37231). In words: qHTS assay for small molecule antagonists of peroxisome proliferator-activated receptor gamma signaling (AID 588537; active means well fitted inhibition curve with a large enough effect in the signal ratio, with a control signal flat, not every such curve was filed as active; the % refers to the signal ratio;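 further: reporter cells co-stimulated with 50 nM rosiglitazone agonist during compound treatment; % of control where 0% means no effect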). The note with it: HEK293 PPARg-UAS-bla, beta-lactamase ratio, antagonist mode; series mostly up to 76.8 µM. The essentials:
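Compounds are tested as concentration series for inhibition of rosiglitazone-driven (50 nM) reporter expression in GeneBLAzer PPAR-gamma-UAS-bla HEK293 cells. After 16 h at 37 C, CCF4 substrate is added for 2 h at room temperature and blue/green fluorescence is measured.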

Experiment [8] has as its target Vitamin D3 receptor (Homo sapiens) (UniProt P11473). Briefly: qHTS assay for small molecule antagonists of vitamin D receptor signaling (AID 588541).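 Further: receptor activated by calcitriol during compound treatment; on the % scale 0 is the no-effect control and ±100 the full control effect.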 The note with it: HEK293T VDR-UAS-bla, beta-lactamase ratio, antagonist mode; series mostly up to 76.7 µM. The method in brief:
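VDR-UAS-bla HEK293T cells (2000/well, 2% charcoal-stripped FBS) were treated with titrated compounds plus 1-alpha,25-dihydroxyvitamin D3 (50 nM or 3 nM final) for 16 h at 37 C. CCF4 beta-lactamase fluorescence was read; Hill fits gave IC50.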

Experiment [9] is described as follows: qHTS assay for small molecule activators of the nuclear factor-kappa B (NF-kB) signaling pathway (AID 651749; active means well fitted activation curve with a large enough effect in the signal ratio; the % refers to the signal ratio; further: % of control where 0% means no effect). The note with it: NF-kB-bla ME-180 cells, beta-lactamase FRET ratio, 16 h; stronger effect = higher value. The essentials: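 Human ME-180 cervical cells with an NF-kB-bla construct; compounds added via 23 nL pin transfer, DMSO as vehicle; incubation 16 hr. Reporter activity measured by FRET disruption.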

Experiment [10] is described as follows: qHTS assay for small molecule disruptors of the mitochondrial membrane potential - 1 hr assay (AID 651754). Further: on the % scale 0 is the no-effect control and ±100 the full control effect; nearly all actives have a fitted effect of over 35% in size. The note with it: series mostly up to 92.2 µM. The method in brief: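 Loss of mitochondrial potential shifts the cationic dye from red mitochondrial aggregates to green cytoplasmic monomers. Cells (HepG2) are treated with compound for 1 hr before a 30 min dye incubation at 37C.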

Experiment [11] is described as follows: qHTS assay for small molecule disruptors of the mitochondrial membrane potential - 5 hr assay (AID 651755). Further: on the % scale 0 is the no-effect control and ±100 the full control effect; nearly all actives have a fitted effect of over 40% in size. The note with it: JC-1-type ratio dye; series mostly up to 92.2 µM. The method in brief: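 Seed HepG2 overnight, add compound, incubate 5 hr at 37C and 5% CO2, stain 30 min with Mito-MPS, then measure monomer (490/535 nm) and aggregate (540/590 nm) fluorescence.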

The target of experiment [12] is Nuclear receptor ROR-gamma (Homo sapiens) (UniProt P51449). Briefly: qHTS assay for small molecule antagonists of the retinoid-related orphan receptor gamma (ROR-gamma) signaling pathway (AID 651802; active means well fitted curve in the direction sought with a large enough effect; an effect the other way counts as inactive or inconclusive;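 further: CHO cells with doxycycline-induced ROR-gamma expression; on the % scale 0 is the no-effect control and ±100 the full control effect; nearly all actives have a fitted effect of over 60% in size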). The note with it: ROR-gamma antagonist cell reporter assay; series mostly up to 92.2 µM. The essentials:
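Steps: cells dispensed; compound or DMSO transferred by pin tool; doxycycline added to induce the ROR response element-driven luciferase; plates held 16hr at 37C; ONE-Glo added and luminescence measured.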

The nature of experiment [13]: qHTS assay for small molecule agonists of the antioxidant response element (ARE) signaling pathway measured by Nrf2-dependant transcriptional activity (AID 720636; active means well fitted curve in the direction sought with a large enough effect in the repeat runs; an effect the other way counts as inactive or inconclusive;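 further: HepG2 cells with an ARE-driven luciferase reporter; % of control where 0% means no effect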). The note with it: ARE-luc HepG2, Nrf2 luciferase reporter, 16 h; series mostly up to 92.4 µM. The essentials:
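In HepG2 cells engineered with an Nrf2-responsive luciferase gene, ARE induction was quantified as luminescence after 16 hr compound treatment at 37 C.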

Experiment [14] can be described thus: Cell Viability - NIH 3T3 (AID 541; active means well fitted curve in the direction sought with a large enough effect; an effect the other way counts as inactive or inconclusive;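 further: plate controls were DMSO alone for no effect and tamoxifen positive control for full effect; nearly all actives have a fitted effect of over 25% in size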). The note with it: NIH 3T3 cell viability, qHTS; activity change, negative = cytotoxicity: at 92.2 µM (top of the series). The essentials: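 Cells seeded at 1000/well, rested 5 hr at 37 °C, then dosed and incubated 40 hr at 37 °C. CellTiter-Glo added, 20 min room temperature, luminescence read. AC50 by Hill fit.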
Experiment [15] is described as follows: MultiTox-Fluor Cytotoxicity Assay - LYMP1-001 - Live Cells (AID 947; active means well fitted curve in the direction sought with a large enough effect; an effect the other way counts as inactive or inconclusive;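 further: 0% = DMSO only and full inhibition = tetraoctylammonium bromide control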). The note with it: LYMP1-001 lymphoblastoid cells, live-cell protease fluorescence viability; series mostly up to 92.2 µM.
The target of experiment [16] is Thyroid hormone receptor beta (Homo sapiens) (UniProt P10828). Briefly: qHTS assay for small molecule antagonists of thyroid hormone receptor beta signaling (AID 588547; active means well fitted inhibition curve with a large enough effect in the signal ratio, with a control signal flat, not every such curve was filed as active; the % refers to the signal ratio;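 further: cells stimulated with 0.4 nM T3 agonist during compound exposure; on the % scale 0 is the no-effect control and ±100 the full control effect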). The note with it: TR-UAS-bla HEK293, beta-lactamase ratio, antagonist mode, 18 h. The essentials: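 TR-UAS-bla GripTite HEK293 cells in 2% charcoal/dextran FBS medium were preincubated 4 h at 37 C, given compound (0.59 nM to 92 uM) plus 0.4 nM T3 (final) for 18 h, then CCF4 for 2 h at RT; Hill fit gave IC50.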

A short description of experiment [17]: qHTS assay for small molecule antagonists of peroxisome proliferator-activated receptor delta signaling (AID 588535; active means well fitted inhibition curve with a large enough effect in the signal ratio, with a control signal flat, not every such curve was filed as active; the % refers to the signal ratio;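 on max response: cells co-treated with a PPAR-delta agonist as stimulator during compound exposure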). The note with it: HEK293T PPARd-UAS-bla, beta-lactamase FRET ratio, 18 h; 460 nm channel. The method in brief:
(§1)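 Inhibition of PPAR-delta response element-driven beta-lactamase expression is measured in HEK293T cells exposed to a compound titration series for 18 hrs at 37 C. Half-maximal inhibition comes from Hill equation fitting.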

The target in experiment [18] is Peroxisome proliferator-activated receptor delta (Homo sapiens) (UniProt Q03181). The experiment is described as above. The note with it: HEK293T PPARd-UAS-bla, beta-lactamase FRET ratio, 18 h; series mostly up to 76.7 µM. The method in brief:
as §1

The target is the same in experiment [19]. Briefly: qHTS assay for small molecule agonists of peroxisome proliferator-activated receptor delta signaling (AID 588534).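 Further: 0% = DMSO basal wells and 100% = positive control agonist at 10 µM.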 The note with it: HEK293T PPARdelta-UAS-bla, beta-lactamase ratio, 18 h; series mostly up to 76.7 µM. The essentials:
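Agonist-mode qHTS; reporter cells, 5 hrs 37 C pre-incubation; compound titration, 18 hrs 37 C; CCF4 dye, 2 hrs RT; fluorescence read. EC50/efficacy via Hill fit.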

A short description of experiment [20]: qHTS assay for small molecule agonists of the antioxidant response element (ARE) signaling pathway (AID 651741; active means well fitted activation curve with a large enough effect in the signal ratio; the % refers to the signal ratio; further: % of control where 0% means no effect). The note with it: HepG2 ARE-bla reporter, beta-lactamase FRET ratio, 16 h; series mostly up to 96 µM. The essentials: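 Reporter: beta-lactamase under ARE, stably in HepG2. Exposure: 16 h, 37 C, compounds delivered in DMSO by pin tool after 5 h cell preincubation. Readout: FRET substrate fluorescence after 2 h at RT.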

Chain of Peroxisome proliferator-activated receptor delta (Homo sapiens) (Q03181 whole entry, looked up): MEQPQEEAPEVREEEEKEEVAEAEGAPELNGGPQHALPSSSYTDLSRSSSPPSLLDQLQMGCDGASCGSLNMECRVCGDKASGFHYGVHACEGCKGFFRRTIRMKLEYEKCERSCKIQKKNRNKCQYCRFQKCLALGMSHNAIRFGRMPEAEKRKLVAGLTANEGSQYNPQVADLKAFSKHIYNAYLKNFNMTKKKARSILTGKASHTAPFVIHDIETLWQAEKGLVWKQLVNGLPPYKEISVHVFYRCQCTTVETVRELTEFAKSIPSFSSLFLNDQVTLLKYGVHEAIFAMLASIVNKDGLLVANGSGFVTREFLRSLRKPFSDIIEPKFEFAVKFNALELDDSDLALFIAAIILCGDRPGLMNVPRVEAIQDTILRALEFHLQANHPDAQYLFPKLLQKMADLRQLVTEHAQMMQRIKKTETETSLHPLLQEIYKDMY
Chain of Thyroid hormone receptor beta (Homo sapiens) (P10828 whole entry, looked up): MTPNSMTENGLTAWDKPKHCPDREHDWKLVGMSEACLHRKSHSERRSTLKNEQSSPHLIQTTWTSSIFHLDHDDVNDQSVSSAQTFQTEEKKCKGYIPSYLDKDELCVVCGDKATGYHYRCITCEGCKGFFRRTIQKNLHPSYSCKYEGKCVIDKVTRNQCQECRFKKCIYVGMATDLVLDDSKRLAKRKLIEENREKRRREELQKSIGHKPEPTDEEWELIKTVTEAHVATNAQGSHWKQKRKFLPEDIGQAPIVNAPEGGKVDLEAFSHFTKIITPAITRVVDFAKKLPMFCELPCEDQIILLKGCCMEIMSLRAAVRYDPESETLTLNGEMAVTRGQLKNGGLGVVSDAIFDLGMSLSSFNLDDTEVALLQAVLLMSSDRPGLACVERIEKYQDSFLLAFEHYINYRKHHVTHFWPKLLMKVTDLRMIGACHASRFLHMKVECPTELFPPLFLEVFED
Chain of Estrogen receptor (Homo sapiens) (P03372 whole entry, looked up): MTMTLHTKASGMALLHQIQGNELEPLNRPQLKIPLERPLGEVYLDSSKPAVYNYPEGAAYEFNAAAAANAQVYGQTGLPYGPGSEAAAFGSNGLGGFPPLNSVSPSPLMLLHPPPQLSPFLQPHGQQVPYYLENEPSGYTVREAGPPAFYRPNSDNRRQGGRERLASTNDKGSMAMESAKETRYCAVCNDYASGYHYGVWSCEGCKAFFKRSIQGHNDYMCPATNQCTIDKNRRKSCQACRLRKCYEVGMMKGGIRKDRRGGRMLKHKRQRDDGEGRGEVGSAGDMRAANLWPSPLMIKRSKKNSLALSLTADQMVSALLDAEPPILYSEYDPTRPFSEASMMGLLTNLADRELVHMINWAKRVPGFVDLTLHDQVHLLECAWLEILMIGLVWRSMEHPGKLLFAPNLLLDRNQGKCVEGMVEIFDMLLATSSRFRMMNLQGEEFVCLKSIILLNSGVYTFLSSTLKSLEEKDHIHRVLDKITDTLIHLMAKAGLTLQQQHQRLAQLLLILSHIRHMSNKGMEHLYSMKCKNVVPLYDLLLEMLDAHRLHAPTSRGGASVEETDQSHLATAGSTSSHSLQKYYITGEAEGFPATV
Chain of Glucocorticoid receptor (Homo sapiens) (P04150 whole entry, looked up): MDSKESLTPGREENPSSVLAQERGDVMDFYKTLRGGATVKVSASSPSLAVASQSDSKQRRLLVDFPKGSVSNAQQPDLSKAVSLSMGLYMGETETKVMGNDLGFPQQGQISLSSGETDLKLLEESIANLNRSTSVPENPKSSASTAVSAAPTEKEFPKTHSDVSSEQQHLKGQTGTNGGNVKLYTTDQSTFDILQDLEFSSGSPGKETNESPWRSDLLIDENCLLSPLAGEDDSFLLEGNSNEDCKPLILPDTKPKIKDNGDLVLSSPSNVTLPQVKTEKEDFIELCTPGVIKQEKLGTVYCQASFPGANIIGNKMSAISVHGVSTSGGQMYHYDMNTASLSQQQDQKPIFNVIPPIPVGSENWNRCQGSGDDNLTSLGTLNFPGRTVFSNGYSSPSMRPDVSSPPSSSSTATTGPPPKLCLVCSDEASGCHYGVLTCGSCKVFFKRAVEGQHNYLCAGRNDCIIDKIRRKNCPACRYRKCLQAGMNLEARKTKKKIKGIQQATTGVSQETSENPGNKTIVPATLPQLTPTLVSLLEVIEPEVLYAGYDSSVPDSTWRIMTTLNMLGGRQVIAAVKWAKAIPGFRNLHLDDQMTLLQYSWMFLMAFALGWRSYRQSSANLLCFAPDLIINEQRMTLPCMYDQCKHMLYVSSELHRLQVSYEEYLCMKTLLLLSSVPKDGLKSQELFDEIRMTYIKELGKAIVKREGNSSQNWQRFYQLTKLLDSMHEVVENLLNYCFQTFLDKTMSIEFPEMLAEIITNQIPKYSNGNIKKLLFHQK
Chain of Peroxisome proliferator-activated receptor gamma (Homo sapiens) (P37231 whole entry, looked up): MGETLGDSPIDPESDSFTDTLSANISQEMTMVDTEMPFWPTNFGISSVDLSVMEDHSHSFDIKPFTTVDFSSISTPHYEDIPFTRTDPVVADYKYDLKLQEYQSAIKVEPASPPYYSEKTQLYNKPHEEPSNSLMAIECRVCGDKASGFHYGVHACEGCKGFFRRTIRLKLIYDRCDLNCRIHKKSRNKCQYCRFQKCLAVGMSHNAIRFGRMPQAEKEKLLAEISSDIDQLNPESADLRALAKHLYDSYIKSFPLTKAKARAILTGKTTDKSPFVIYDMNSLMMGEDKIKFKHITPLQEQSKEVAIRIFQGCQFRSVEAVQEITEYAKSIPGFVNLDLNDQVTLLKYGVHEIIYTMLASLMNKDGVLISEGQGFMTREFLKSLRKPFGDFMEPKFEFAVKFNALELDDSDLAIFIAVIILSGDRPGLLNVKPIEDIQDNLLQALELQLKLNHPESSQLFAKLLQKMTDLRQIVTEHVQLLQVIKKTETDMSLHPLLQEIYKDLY
Chain of Vitamin D3 receptor (Homo sapiens) (P11473 whole entry, looked up): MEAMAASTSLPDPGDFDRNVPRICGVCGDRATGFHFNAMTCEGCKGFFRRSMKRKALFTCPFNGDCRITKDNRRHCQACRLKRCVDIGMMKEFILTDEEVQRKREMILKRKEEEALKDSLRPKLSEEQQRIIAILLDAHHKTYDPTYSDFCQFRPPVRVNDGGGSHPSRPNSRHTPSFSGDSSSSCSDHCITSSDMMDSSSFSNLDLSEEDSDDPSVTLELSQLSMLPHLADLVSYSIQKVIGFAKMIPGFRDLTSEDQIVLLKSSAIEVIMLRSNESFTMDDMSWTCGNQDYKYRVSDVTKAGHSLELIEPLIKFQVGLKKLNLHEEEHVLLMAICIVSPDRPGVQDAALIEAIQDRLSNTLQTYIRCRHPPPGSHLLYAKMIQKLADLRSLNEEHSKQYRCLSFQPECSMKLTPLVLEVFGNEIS
Chain of Nuclear receptor ROR-gamma (Homo sapiens) (P51449 whole entry, looked up): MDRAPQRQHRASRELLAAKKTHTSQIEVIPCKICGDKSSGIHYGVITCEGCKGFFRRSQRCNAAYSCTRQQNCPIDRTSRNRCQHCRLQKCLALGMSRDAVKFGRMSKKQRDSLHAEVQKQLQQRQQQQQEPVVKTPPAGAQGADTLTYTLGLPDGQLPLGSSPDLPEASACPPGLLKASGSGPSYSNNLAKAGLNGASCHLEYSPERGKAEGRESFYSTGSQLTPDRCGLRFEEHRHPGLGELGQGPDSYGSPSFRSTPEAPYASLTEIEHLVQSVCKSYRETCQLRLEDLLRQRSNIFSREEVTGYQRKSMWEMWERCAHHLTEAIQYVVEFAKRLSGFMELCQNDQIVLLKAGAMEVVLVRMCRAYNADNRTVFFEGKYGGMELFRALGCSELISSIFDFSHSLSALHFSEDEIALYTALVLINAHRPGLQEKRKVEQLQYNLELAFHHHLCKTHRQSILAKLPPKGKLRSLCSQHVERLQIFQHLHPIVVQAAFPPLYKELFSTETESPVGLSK

Take `ClC(Cl)(Cl)C(Cl)(Cl)Cl`: the Potency in experiment [1] was > 92 µM (inactive). Further, the Potency result in experiment [2], in experiment [3], in experiment [4], in experiment [7], in experiment [10] and in experiment [11] was “inactive” in each case. The Potency entry in experiment [12] and in experiment [13] was “inactive” each time. Further, the activation in experiment [5] was 5.68% (inactive); in experiment [9], 0.631% (inactive). For the same molecule, the outcome in experiment [6] and in [8] was inactive.

For `CCCBr`, the Potency result in [14], in [2], in [3], in [7], in [11] and in experiment [12] was “inactive” each time. In addition, in experiment [13], the Potency result was “inactive”. The outcome in [15], in experiment [6] and in [8] was inactive. Moreover, the Potency in [4] is 355 nM (active). Moreover, in [5], the activation is -1.9% (inactive). In experiment [16], the activity change % (negative = inhibition) is 3.13% (inactive).

For `CCC(Cl)[N+](=O)[O-]` (stereo not drawn), the Potency in experiment [1] was > 92 µM (inactive). In addition, the Potency result in [14], in experiment [2], in [3], in [4], in experiment [7] and in experiment [10] was “inactive” each time. Moreover, the Potency result in [11], in [12] and in [13] was “inactive” each time. The activation in experiment [5] was -1.58% (inactive); in [9], 0.0697% (inactive). Also, in experiment [17], the max response was 2.58%. The outcome in experiment [18] and in experiment [8] was inactive. Besides, in [16], the activity change % (negative = inhibition) is -30.2% (inactive).

Regarding `CC(C)(OOC(C)(C)c1ccccc1)c1ccccc1`, the Potency in experiment [1] was > 92 µM (inactive). Further, the Potency result in experiment [14], in [2], in [20], in [10], in experiment [11] and in experiment [12] was “inactive” each time. The activation in experiment [5] was -3.95% (inactive) and 1.36% (inactive); in [9], 0.182% (inactive) and -0.836% (inactive). Further, the outcome in experiment [6], in experiment [19], in [18] and in experiment [8] was inactive. In addition, the max response in experiment [17] was 42.8% and 13.3%. Moreover, the activity change % (negative = inhibition) in experiment [16] is 6.91% (inactive).

As to `CN(C)C(=O)Cl`, the Potency entry in experiment [14], in [2], in [3], in experiment [4], in experiment [7] and in experiment [20] was “inactive” throughout. The Potency entry in [10] and in experiment [12] was “inactive” throughout. Moreover, the result in experiment [15], in [6], in [19] and in [18] was inactive. For the same molecule, the activation was 12.7% (inactive) in [5] and -0.0384% (inactive) in experiment [9]. Moreover, the max response in experiment [17] is -22.3%.

On to `Clc1ccc(C(Cl)(Cl)Cl)cc1Cl`, for which the Potency entry in experiment [14], in experiment [3], in experiment [4], in experiment [7], in [10] and in experiment [11] was “inactive” each time. For the same molecule, the Potency entry in [13] was “inactive”. Besides, the result in experiment [6], in experiment [19] and in experiment [8] was inactive. Also, the activation in experiment [9] is -1.35% (inactive).
